# Test results as given in PubChem BioAssay (NCI).
# Values joined by “and” are separate entries in the source; they are usually repeats but may differ in a detail not shown here. Identical values can stand only once. Compounds without any hit were thinned out: in the full panel of roughly 83,000, 20% have a hit.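 Note: values are percent growth. 100 is the growth of untreated cells, values between 100 and 0 indicate rising inhibition; between -100 and 0 indicates cell death.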 Active and inactive are the calls of the source. The calls were made as follows: active = growth percent below 10; inactive = the rest.
# Test system: NCI-H322M lung
# Assay: NCI-60 one-dose screen, 48 h (100 = growth as untreated, 0 = no growth, -100 = all killed)
# Conditions: 10 µM unless noted
row,SMILES,growth
1,COc1ccc(C(=O)c2c(N)c(C#N)cn2-c2ccc([N+](=O)[O-])cc2)cc1,100% (inactive)
2,Fc1ccc(F)c(CNc2nc(SCCN3CCOCC3)nc3c2cnn3CC(Cl)c2ccc(Br)cc2)c1 (stereo unspecified),75.2% (inactive)
3,COc1ccc(N=Nc2c(N)nn3c(N)c(C#N)c(-c4ccc(F)cc4)nc23)cc1,77% (inactive)
4,COc1cc(CNC(=O)[C@]23CCC(C)(C)CC2C2=CCC4[C@@]5(C)CCC(OC(C)=O)C(C)(C)C5CC[C@@]4(C)[C@]2(C)CC3)ccc1OCc1cn(-c2ccc(Cl)cc2Cl)nn1 (stereo partly specified),94.1% (inactive)
5,C/C(=N\Nc1ccc(C(=O)O)cc1)c1cnn(-c2cc(=O)[nH]c3ccc(C)cc23)c1C,98.2% (inactive)
6,N#Cc1cc(-c2ccnc(Nc3ccc(N4CCN(C5COC5)CC4)cc3)n2)ccc1N1CCCC1,63.9% (inactive)
7,O=C(N/N=C/c1ccc(Cl)cc1)c1ccc(OCc2nc3ccc(Cl)cc3[nH]2)cc1,71.3% (inactive)
8,COc1ccc(-c2nc3ccccc3n2CC(=O)N=Nc2c(O)[nH]c3ccc(Br)cc23)cc1,103% (inactive)
9,Clc1ccccc1Nc1nnc(-c2c[nH]c3ccccc23)o1,47.1% (inactive)
10,O=C(NC(=S)N1CCN(c2ncnc3c2cnn3-c2ccccc2)CC1)c1ccc(Br)cc1,75.4% (inactive)
11,COc1ccc(/C=C/c2nc3ccccc3n3c(-c4cccc([N+](=O)[O-])c4)nnc23)cc1,41% (inactive)
12,CS(=O)(=O)Nc1cc(-c2ccc3ncnc(Nc4ccc(OCc5cccnc5)c(Cl)c4)c3c2)cnc1Cl,-2.48% (active)
13,O=C1CCC(N2C(=O)c3cccc(NCCOCCOCCOCCC(=O)NCCCC(=O)NC(c4ccc5c(c4)OCO5)c4cc(Cl)c5cccnc5c4O)c3C2=O)C(=O)C1 (stereo unspecified),39.5% (inactive)
14,COc1cc(/C=C/C(=O)c2cnn(-c3cc(=O)[nH]c4ccc(C)cc34)c2C)cc(OC)c1OC,9.59% (active)
15,Cc1ccc(C(=O)Nc2cc(-n3cnc(F)c3)cc(C(F)(F)F)c2)cc1C#Cc1cnc2cccnn12,97.9% (inactive)
16,COc1cc(/C=C/C(=O)c2cnn(-c3cc(=O)[nH]c4ccc(Br)cc34)c2C)cc(OC)c1OC,4.7% (active)
17,CCCCCCCOc1ccc(S(=O)(=O)Nc2ccc(C)c(F)c2C(=O)O)cc1,100% (inactive)
18,C#CCN(C)CCCOc1ccc(N(CC)C(=O)c2cc(C(C)C)c(O)cc2O)cc1Cl,23.4% (inactive)
19,COC(=O)CSC1=C(C)C(=O)C(OC)=C(OC)C1=O,93.1% (inactive)

row,SMILES,growth
1,Nc1cccc(-n2c(COc3ccc(I)cc3)nc3ccccc32)c1,94.4% (inactive) and 96.2% (inactive)
2,O=C(Nc1ccc(F)cc1)Nc1nc2ccc([N+](=O)[O-])cc2s1,7.52% (active)
3,CC(=O)Nc1cccc(-n2c(COc3ccc(I)cc3)nc3ccccc32)c1,102% (inactive) and 107% (inactive)
4,Cc1nc2sccn2c1-c1nnc(SCC(C)C)o1,82.1% (inactive)
5,COc1ccc2[nH]cc(-c3cc4nc(-c5cn(C)c6ncc(Br)cc56)cc(N)n4n3)c2c1,-47.5% (active)
6,Cc1nn(-c2ccccc2)c2ncn(CC(=O)N/N=C/c3ccccc3O)c(=O)c12,39.1% (inactive)
7,Cc1ccccc1NC(=O)c1cccc(NC(=O)CCl)c1,101% (inactive)
8,O=C1Nc2ccccc2/C1=C\c1ccc(OCC(=O)c2ccc(Br)cc2)cc1,87.5% (inactive)
9,CN1CCN(C(=O)Oc2cc3c(c4ccccc24)[C@H](CCl)CN3C(=O)c2cc3cc(OCCCN4CCC4)ccc3[nH]2)[C@@H]2CSSC[C@H]21,2.48% (active)
10,O=C(CSc1nc2sc3c(c2c(=O)n1-c1ccc(Cl)cc1)CCCC3)NNC(=O)c1ccc(F)cc1,73.8% (inactive)
11,COC(=O)c1cc(C(C)=O)n2c3ccccc3c3ccccc3c12,104% (inactive)
12,COc1ccc(NC(=O)Nc2nc3ccc([N+](=O)[O-])cc3s2)cc1,13.1% (inactive)
13,CN(C)CCCc1ccc(Nc2cnn(C)c(=O)c2Cl)cc1,92.9% (inactive)
14,COc1ccc(NC2=C(I)C(=O)C(C)=C(C)C2=O)cc1,95% (inactive)
15,CN(C(=O)CN1C(=O)/C(=C/c2ccco2)SC1=S)C1CCS(=O)(=O)C1 (stereo unspecified),99.3% (inactive)
16,Cc1ccc(C(=O)C[n+]2cccc3c4ccccc4ccc32)cc1,43.3% (inactive)
17,Cc1ccc(/C=C/C(=O)c2ccc(S(=O)(=O)NCCNc3nc(N(C)C)nc(N4CCOCC4)n3)cc2)cc1,93.7% (inactive)
18,C=CCSc1nnc(-c2ccc(-c3nc4ccccc4[nH]3)cc2)o1,97.7% (inactive)
19,Cc1ccc(Nc2nnc(-c3c[nH]c4ccccc34)o2)c(C)c1,40.2% (inactive)

# Test system: HOP-62 NSCLC
# Assay: as above
# Conditions: 10 µM unless noted
row,SMILES,growth
1,COc1ccc(C(=O)c2c(N)c(C#N)cn2-c2ccc([N+](=O)[O-])cc2)cc1,83.4% (inactive)
2,Fc1ccc(F)c(CNc2nc(SCCN3CCOCC3)nc3c2cnn3CC(Cl)c2ccc(Br)cc2)c1 (stereo unspecified),47.8% (inactive)
3,COc1ccc(N=Nc2c(N)nn3c(N)c(C#N)c(-c4ccc(F)cc4)nc23)cc1,59.6% (inactive)
4,COc1cc(CNC(=O)[C@]23CCC(C)(C)CC2C2=CCC4[C@@]5(C)CCC(OC(C)=O)C(C)(C)C5CC[C@@]4(C)[C@]2(C)CC3)ccc1OCc1cn(-c2ccc(Cl)cc2Cl)nn1 (stereo partly specified),105% (inactive)
5,C/C(=N\Nc1ccc(C(=O)O)cc1)c1cnn(-c2cc(=O)[nH]c3ccc(C)cc23)c1C,93.1% (inactive)
6,N#Cc1cc(-c2ccnc(Nc3ccc(N4CCN(C5COC5)CC4)cc3)n2)ccc1N1CCCC1,64.3% (inactive)
7,O=C(N/N=C/c1ccc(Cl)cc1)c1ccc(OCc2nc3ccc(Cl)cc3[nH]2)cc1,-41.6% (active)
8,COc1ccc(-c2nc3ccccc3n2CC(=O)N=Nc2c(O)[nH]c3ccc(Br)cc23)cc1,69.8% (inactive)
9,Clc1ccccc1Nc1nnc(-c2c[nH]c3ccccc23)o1,27.2% (inactive)
10,O=C(NC(=S)N1CCN(c2ncnc3c2cnn3-c2ccccc2)CC1)c1ccc(Br)cc1,37.4% (inactive)
11,COc1ccc(/C=C/c2nc3ccccc3n3c(-c4cccc([N+](=O)[O-])c4)nnc23)cc1,25.4% (inactive)
12,CS(=O)(=O)Nc1cc(-c2ccc3ncnc(Nc4ccc(OCc5cccnc5)c(Cl)c4)c3c2)cnc1Cl,24.3% (inactive)
13,O=C1CCC(N2C(=O)c3cccc(NCCOCCOCCOCCC(=O)NCCCC(=O)NC(c4ccc5c(c4)OCO5)c4cc(Cl)c5cccnc5c4O)c3C2=O)C(=O)C1 (stereo unspecified),34.3% (inactive)
14,COc1cc(/C=C/C(=O)c2cnn(-c3cc(=O)[nH]c4ccc(C)cc34)c2C)cc(OC)c1OC,2.27% (active)
15,Cc1ccc(C(=O)Nc2cc(-n3cnc(F)c3)cc(C(F)(F)F)c2)cc1C#Cc1cnc2cccnn12,85.7% (inactive)
16,COc1cc(/C=C/C(=O)c2cnn(-c3cc(=O)[nH]c4ccc(Br)cc34)c2C)cc(OC)c1OC,-9.41% (active)
17,CCCCCCCOc1ccc(S(=O)(=O)Nc2ccc(C)c(F)c2C(=O)O)cc1,98% (inactive)
18,C#CCN(C)CCCOc1ccc(N(CC)C(=O)c2cc(C(C)C)c(O)cc2O)cc1Cl,26% (inactive)
19,COC(=O)CSC1=C(C)C(=O)C(OC)=C(OC)C1=O,85.3% (inactive)

row,SMILES,growth
1,Nc1cccc(-n2c(COc3ccc(I)cc3)nc3ccccc32)c1,86.9% (inactive) and 103% (inactive)
2,O=C(Nc1ccc(F)cc1)Nc1nc2ccc([N+](=O)[O-])cc2s1,-0.8% (active)
3,CC(=O)Nc1cccc(-n2c(COc3ccc(I)cc3)nc3ccccc32)c1,118% (inactive) and 120% (inactive)
4,Cc1nc2sccn2c1-c1nnc(SCC(C)C)o1,95.2% (inactive)
5,COc1ccc2[nH]cc(-c3cc4nc(-c5cn(C)c6ncc(Br)cc56)cc(N)n4n3)c2c1,-50.2% (active)
6,Cc1nn(-c2ccccc2)c2ncn(CC(=O)N/N=C/c3ccccc3O)c(=O)c12,27.4% (inactive)
7,Cc1ccccc1NC(=O)c1cccc(NC(=O)CCl)c1,32.3% (inactive)
8,O=C1Nc2ccccc2/C1=C\c1ccc(OCC(=O)c2ccc(Br)cc2)cc1,104% (inactive)
9,CN1CCN(C(=O)Oc2cc3c(c4ccccc24)[C@H](CCl)CN3C(=O)c2cc3cc(OCCCN4CCC4)ccc3[nH]2)[C@@H]2CSSC[C@H]21,-40.4% (active)
10,O=C(CSc1nc2sc3c(c2c(=O)n1-c1ccc(Cl)cc1)CCCC3)NNC(=O)c1ccc(F)cc1,23.7% (inactive)
11,COC(=O)c1cc(C(C)=O)n2c3ccccc3c3ccccc3c12,57.9% (inactive)
12,COc1ccc(NC(=O)Nc2nc3ccc([N+](=O)[O-])cc3s2)cc1,25.4% (inactive)
13,CN(C)CCCc1ccc(Nc2cnn(C)c(=O)c2Cl)cc1,108% (inactive)
14,COc1ccc(NC2=C(I)C(=O)C(C)=C(C)C2=O)cc1,85.4% (inactive)
15,CN(C(=O)CN1C(=O)/C(=C/c2ccco2)SC1=S)C1CCS(=O)(=O)C1 (stereo unspecified),123% (inactive)
16,Cc1ccc(C(=O)C[n+]2cccc3c4ccccc4ccc32)cc1,36.1% (inactive)
17,Cc1ccc(/C=C/C(=O)c2ccc(S(=O)(=O)NCCNc3nc(N(C)C)nc(N4CCOCC4)n3)cc2)cc1,114% (inactive)
18,C=CCSc1nnc(-c2ccc(-c3nc4ccccc4[nH]3)cc2)o1,84.2% (inactive)
19,Cc1ccc(Nc2nnc(-c3c[nH]c4ccccc34)o2)c(C)c1,23.2% (inactive)
